Data on 40 molecules can be found in PubChem BioAssay (NCATS).

Records with an inconclusive call do not appear. Activity calls are given as the source filed them. The call rests on the fitted dose curve; in most records, active means well fitted inhibition curve with a large enough effect; inconclusive means small, poorly fitted or top-dose-only effect; inactive means flat fitted curve, though single readings scatter.

Chain of Phospholipid hydroperoxide glutathione peroxidase GPX4 (Homo sapiens) (P36969 whole entry, looked up): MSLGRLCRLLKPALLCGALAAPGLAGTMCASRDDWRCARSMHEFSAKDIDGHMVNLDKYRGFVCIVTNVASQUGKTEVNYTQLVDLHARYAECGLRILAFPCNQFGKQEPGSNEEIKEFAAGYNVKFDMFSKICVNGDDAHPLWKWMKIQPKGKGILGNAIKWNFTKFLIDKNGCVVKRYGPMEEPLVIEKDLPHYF

The target in the assay is Phospholipid hydroperoxide glutathione peroxidase GPX4 (Homo sapiens) (UniProt P36969). As to the kind of experiment: Primary qHTS Assay for Inhibitors of Recombinant Selenoprotein Glutathione Peroxidase 4 (GPX4) (AID 1845192). Further: nearly all actives have a fitted effect of over 65% in size. The conditions noted are these: recombinant GPX4, GR-coupled NADPH fluorescence, 15 min; series mostly up to 50 µM. The text has this:
Assay Provider: Elias S.J. Arner MD PhD.
Department of Medical Biochemistry and Biophysics
Karolinska Institutet, Solna, Stockholm, Sweden
Selenoprotein glutathione peroxidases (GPX), like the ubiquitously expressed GPX1 and the ferroptosis modulator GPX4, enact their antioxidant activities by reducing hydroperoxides using glutathione. […] GPX1 and GPX4 inhibitors have thus shown promise as anti-cancer agents. Existing inhibitors are often promiscuous, or modulate GPX activity only indirectly, so novel direct inhibitors identified through screening against GPX1 and GPX4 could be valuable. Here, we developed optimized glutathione reductase (GR)-coupled GPX assays for the biochemical high-throughput screen (HTS) of almost 12,000 compounds with known mechanisms of action. Initial hits were triaged using a GR counter-screen, assessed for isoform specificity using a separate GPX2 assay, and were assessed for general selenocysteine-targeting activity using a thioredoxin reductase (TXNRD1) assay. With this suite of assays, we identified novel GPX1/GPX2- and GPX4-specific inhibitors and can here present a validated pipeline for future discovery research for selenoprotein-targeting agents.
SEQUENCE No. (e.g., 1, 2, 3, etc.); […] (e.g., Cells, Incubation, Reagent, etc.); VALUE; DESCRIPTION.
1; Reagent 1; 3 uL; 333.33 nM GPx4 enzyme or no enzyme control in 1536-well, black, solid Greiner assay plate.
2; Compound; 25 nL; Kalypsis pin tool (Wako USA) equipped with a 1536-well pin head.
3; Incubation; 30 min; room temperature.
4; Reagent 2; 1 uL; 500 nM GR, 5 mM GSH, 2.5 mM NADPH solution
5; Reagent 3; 1 uL; 2.5 mM CHP in 50% EtOH.
6; Detection; Fluorescence; ViewLux microplate reader, excitation 340 nm and emission 450 nm.
7; Incubation; 15 min; room temperature.
8; Detection; Fluorescence; ViewLux microplate reader, excitation 340 nm and emission 450 nm.
NOTES (numbers refer to Sequence numbers above)
1. 3 µL of 333.33 nM GPX4 and 0.016% BSA in assay buffer (50 mM Tris-HCl, 2 mM EDTA (pH 7.5), 150 mM NaCl) was added to columns 3-48 of 1536-well plates using a BioRAPTR Flying Reagent Dispenser (Let's Go Robotics (LGR), Carlsbad, CA). A no-enzyme control (0.01% BSA in TES assay buffer) was added to columns 1-2.
2. 25 nL, library and DMSO controls were added to each well with a pin tool (Kalypsys).
3. The assay plates were incubated for 30 minutes at room temperature.
4. 1 µL of master mix (500 nM glutathione reductase (GR), 5 mM reduced glutathione (GSH), 2.5 mM NADPH in assay buffer) was added.
5. 1 µL of cumene hydroperoxide (CHP) ([2.5 mM] in 50% EtOH) was then added within 5 minutes to initiate the reaction. Final concentrations were: 200 nM GPX4, 1 mM GSH, 0.5 mM CHP, 0.5 mM NADPH, 100 nM GR, 0.01% BSA.
6. Initial fluorescence readout (t=0) at 340/450 nm was measured using a ViewLux multimodal detector (PerkinElmer, Waltham, MA).
8. Endpoint fluorescence readout (t=15) at 340/450 nm was measured 15 min after room temperature incubation.
For orientation: qHTS replaces the single test concentration by a dilution series.
As for `FC(F)(F)c1ccccc1-n1ccnc1`, the outcome was inactive.

On to `CN(C)CCN(Cc1cccs1)c1ccccn1`, for which the outcome was inactive.

`CC(C)NNC(=O)c1ccncc1`: the result was inactive.

As to `NC(=O)c1ncn([C@@H]2O[C@H](CO)[C@@H](O)[C@H]2O)c1O`, the result was inactive.

With `O=C(O)CCCCCCCC(=O)O`, the result was inactive.

Take `C[N+](C)(C)CCCCCCCCCC[N+](C)(C)C`: the outcome was inactive.

For `CN(C)CCCN1c2ccccc2Sc2ccccc21`, the outcome was inactive.

`C[C@H](CS)C(=O)N1CCC[C@H]1C(=O)O`: the outcome was inactive.

Consider `CCOC(=O)c1cnc2c(cnn2CC)c1NN=C(C)C`, for which the result was inactive.

With `Cc1nc2sccn2c(=O)c1CCN1CCC(=C(c2ccc(F)cc2)c2ccc(F)cc2)CC1`, the result was inactive.

Regarding `COc1ccc(CCN(C)CCCC(C#N)(c2cc(OC)c(OC)c(OC)c2)C(C)C)cc1OC` (stereo not given), the outcome was inactive.

With `CN1CCN(CC(=O)N2c3ccccc3C(=O)Nc3cccnc32)CC1`, the outcome is “inactive [at 4.52 µM]”.

Regarding `CCN(CC)CCCN(c1ccccc1)C1Cc2ccccc2C1`, the outcome was inactive.

Consider `CN=C(NC#N)NCCSCc1nc[nH]c1C`, for which the result was inactive.

As to `CCn1nc(C(=O)O)c(=O)c2cc3c(cc21)OCO3`, the result was inactive.

Turning to `CCc1c(C)[nH]c2c1C(=O)C(CN1CCOCC1)CC2` (stereo not given), the result was inactive.

Take `CN(C)CCOC(=O)COc1ccc(Cl)cc1`: the result was inactive.

As for `CN(C)CC/C=C1\c2ccccc2COc2ccccc21`, the outcome was inactive.

For `c1ccc2c(c1)CCCC2C1=NCCN1` (stereo not given), the outcome was inactive.

Take `CCCN1C[C@H](CSC)C[C@@H]2c3cccc4[nH]cc(c34)C[C@H]21`: the result was inactive.

Turning to `C[C@@H](O)[C@H]1C(=O)N2C(C(=O)O)=C(SCCN=CN)C[C@H]12`, the result was inactive.

For the molecule `CN(C(=O)CCCOc1ccc2[nH]c(=O)ccc2c1)C1CCCCC1`, the outcome was inactive.

On to `CCCCNc1ccc(C(=O)OCCN(C)C)cc1`, for which the outcome was inactive.

`CC(=O)OCC1=C(C(=O)O)N2C(=O)[C@@H](NC(=O)Cc3cccs3)[C@H]2SC1`: the outcome was inactive.

Regarding `CN(C)C/C=C(/c1ccc(Br)cc1)c1cccnc1`, the result was inactive.

As to `CN1C(=O)CC[C@H]1c1cccnc1`, the outcome was inactive.

On to `Brc1c(NC2=NCCN2)ccc2nccnc12`, for which the outcome was inactive.

For the molecule `CN1CCN(C2=Nc3ccccc3Oc3ccc(Cl)cc32)CC1`, the result was inactive.

Take `Cc1ccc(S(=O)(=O)NC(=O)NN2CCCCCC2)cc1`: the outcome was inactive.

`CCCCNc1c(C(=O)OCC)c(C)nc2c1cnn2CC`: the result was inactive.

As for `COc1cc(Cc2cnc(N)nc2N)cc(OC)c1OC`, the outcome was inactive.

As to `O=C1CC2(CCCC2)CC(=O)N1CCCCN1CCN(c2ncccn2)CC1`, the result was inactive.

`OCCN1CCN(CCCN2c3ccccc3C=Cc3ccccc32)CC1`: the result was inactive.

For the molecule `O=C1NCN(c2ccccc2)C12CCN(CCCC(c1ccc(F)cc1)c1ccc(F)cc1)CC2`, the outcome was inactive.

In the case of `CCCCCN(CCCCC)C(=O)C(CCC(=O)O)NC(=O)c1ccc(Cl)c(Cl)c1` (stereo not given), the outcome was inactive.

Take `CCN(Cc1ccncc1)C(=O)C(CO)c1ccccc1` (stereo not given): the outcome was inactive.

For the molecule `CCCCCCCC/C=C\CCCCCCCC(=O)NCc1ccc(O)c(OC)c1`, the result was inactive.

Turning to `CCC(=O)c1ccc2c(c1)N(CCCN(C)C)c1ccccc1S2`, the outcome was inactive.

As for `Nc1c2c(nc3ccccc13)CCCC2O` (stereo not given), the result was inactive.

Take `CCc1cccc(N(C)C(N)=Nc2cccc3ccccc23)c1`: the outcome was inactive.
